Screens as filed in PubChem.
The list is not random: actives were taken first. Their share in the collection is about 5.9%.
HSP90 inh: HSP90 refolding inhibition in rabbit reticulocyte lysate | luciferase refolding luminescence, 3 h | AID 1789 | inhibition, % at 5.6 µM | hit rate 0.91% among 290,000;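 active = inhibition above the screen-wide mean plus 3 SD, computed separately per campaign, cut at about 16% in these data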;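 note: 0% = DMSO wells and 100% = 60 µM geldanamycin wells; inhibitors lower the luminescence because luciferase stays unfolded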
GAA850 FXN act: activators of GAA850 frataxin (FXN) promoter; HEK293 lucGAA850 FXN promoter luciferase reporter, 24 h; percent of 10 µM SAHA response; activation, % at 6 µM; hit rate 0.56% among 360,000; AID 540364;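 active = activation above the average of all compounds screened plus 3 SD, cutoff fixed separately per campaign, cut at about 7.5% in these data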;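 note: 0% = DMSO wells and 100% = 10 µM SAHA wells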
HSF1 inhib: HSF1 inhibition | hit rate 0.77% among 300,000 | NIH3T3-HGL HSE-luciferase, MG132-induced, luminescence 8 h; active compounds read low | activity change, negative = inhibition, % at 7.5 µM (by protocol) | AID 2098;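 active = more than half of replicate wells show activity change below -50%, luminescence cut by over half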;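 note: luciferase reports HSF-1 transcriptional activity via heat shock element; 0% = median of DMSO wells and -100% = zero luminescence signal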
HSF-1 act: increases HSF-1 driven luciferase reporter signal; NIH3T3-HGL HSF-1 luciferase reporter, MG132, 8 h; 100% = twice DMSO control signal; activation, % at 9 µM; hit rate 1.7% among 300,000; AID 504408;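 active = mean replicate activation of at least 50% with a set share of replicates each reaching 50%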;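 note: 0% = median of the neutral control wells and 100% = twice that signal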
AHR activator: activates the human aryl hydrocarbon receptor; AHR-responsive luciferase reporter cells, luminescence; activation, % at 5 µM; P35869; hit rate 2.5% among 320,000; in the data active = activation above about 47%;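 note: 0% = vehicle wells and 100% = reference agonist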
Target sequence (P35869 whole entry, looked up): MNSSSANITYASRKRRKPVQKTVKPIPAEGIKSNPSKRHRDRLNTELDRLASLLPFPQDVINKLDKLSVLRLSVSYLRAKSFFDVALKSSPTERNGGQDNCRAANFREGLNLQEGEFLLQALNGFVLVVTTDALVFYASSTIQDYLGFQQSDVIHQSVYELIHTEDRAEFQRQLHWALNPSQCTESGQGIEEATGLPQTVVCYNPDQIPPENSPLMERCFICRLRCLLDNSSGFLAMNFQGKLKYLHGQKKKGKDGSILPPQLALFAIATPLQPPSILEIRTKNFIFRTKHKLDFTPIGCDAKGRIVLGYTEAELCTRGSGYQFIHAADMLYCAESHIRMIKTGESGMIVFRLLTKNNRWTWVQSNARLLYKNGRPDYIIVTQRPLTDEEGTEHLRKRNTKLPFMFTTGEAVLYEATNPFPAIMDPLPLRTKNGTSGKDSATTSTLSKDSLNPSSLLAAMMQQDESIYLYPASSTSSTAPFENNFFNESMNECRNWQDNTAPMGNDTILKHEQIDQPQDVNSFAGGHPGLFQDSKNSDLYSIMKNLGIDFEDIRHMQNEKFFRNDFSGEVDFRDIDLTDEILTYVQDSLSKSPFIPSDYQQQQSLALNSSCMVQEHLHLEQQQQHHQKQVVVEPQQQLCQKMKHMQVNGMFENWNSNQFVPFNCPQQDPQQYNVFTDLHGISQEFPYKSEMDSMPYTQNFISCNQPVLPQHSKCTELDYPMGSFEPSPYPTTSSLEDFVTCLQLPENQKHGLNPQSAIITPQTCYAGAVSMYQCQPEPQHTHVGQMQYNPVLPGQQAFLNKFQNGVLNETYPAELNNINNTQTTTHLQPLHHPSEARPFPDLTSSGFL
NR0B1 inh: inhibitors of human orphan nuclear receptor DAX1 (NR0B1) | AID 504766 | hit rate 0.99% among 340,000 | HEK293 Gal4-DAX1 luciferase reporter, luminescence | inhibition, % at 6.75 µM | P51843;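 active = inhibition above the mean over all tested compounds plus 3 SD, cut at about 4.2% in these data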;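 note: 0% = DAX1-transfected cells with DMSO and 100% = empty-vector control cells with DMSO; inhibition shows as a rise in luminescence from relieved DAX1 repression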
AHR act cf: confirmation of human aryl hydrocarbon receptor activators; activation, % at 9 µM; hit rate 87% among 2,300; human cells, AHR-responsive luciferase reporter, luminescence; shares compounds with AHR activator; in the data active = activation above about 49%;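 note: HepG2 hepatoma cells carrying a DRE-driven firefly luciferase reporter; 0% = vehicle wells and 100% = reference agonist wells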
PXR act counter: PXR activation, counter-screen for AHR activators; shares compounds with AHR activator; hit rate 88% among 2,300; cell-based PXR reporter, luciferase luminescence; AID 434939; activation, % at 11.6 µM; in the data active = activation above about 11%;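 note: human hepatoma DPX-2 cells expressing full-length human PXR; 0% = DMSO and 100% = reference agonist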
* marks the source's active call; other numbers are inactive results; ? = inconclusive; . = no result shown.

SMILES | HSP90 inh | GAA850 FXN act | HSF1 inhib | HSF-1 act | AHR activator | NR0B1 inh | AHR act cf | PXR act counter
O=S(=O)([O-])CCC[n+]1c(SCCCS(=O)(=O)O)sc2ccc(Cl)cc21 | -6 | 0 | -10 | 1 | 1 | 1 | . | .
COc1ccc(NC(=O)c2cc(C3CCCCN3C(=O)c3ccccc3)on2)c(C)c1 (stereo not given) | . | 0 | . | . | . | . | . | .
CC(NC(=O)c1ccccc1F)c1nnc(SCC(=O)NC2=NCCS2)n1C (stereo not given) | 2 | 2 | -15 | -3 | -3 | 1 | . | .
CCC(C)Sc1nc2c([nH]c3ccccc32)c(=O)n1C (stereo not given) | 1 | 4 | 23 | ? | 87* | 1 | 88* | 52*
CS(=O)(=O)N(CC(=O)N1CCc2ccccc2C1)Cc1ccc(Cl)cc1 | 2 | -3 | 10 | 27 | 2 | 2 | . | .
Cc1ccc2c(CC(=O)Nc3ccc4nc(N5CCOCC5)sc4c3)coc2c1 | . | 0 | . | . | . | 0 | . | .
COc1ccc(CCc2ccc3ccccc3n2)cc1 | . | 4 | . | . | . | 2 | . | .
Cc1cc(N/N=C/c2ccccc2O)nc(-c2ccccc2O)n1 | 5 | 0 | 19 | 12 | 119* | -1 | 40 | 9
O=C(NN=C1CCCCCC1)c1c[nH]c2ccccc12 | -1 | 3 | 2 | 5 | 91* | -1 | 7 | 6
CN(C)CCCN1C(=O)c2cccc3cccc(c23)C1=O | -1 | 2 | 13 | 3 | 141* | 0 | 163* | .
O=C(COc1ccccc1F)NCc1ccc(-n2cccc2)cc1 | -1 | 0 | 0 | 5 | 6 | -1 | . | .
O=C(NC1=C(Nc2ccc(F)cc2)C(=O)c2ccccc2C1=O)c1ccc(Cl)cc1 | 1 | -2 | 8 | -15 | 88* | -1 | 90* | 72*
CSc1nsc(N/N=C/c2ccc3c(c2)OCO3)c1C#N | 1 | 4 | 2 | 9 | 117* | 2 | 81* | 27*
Clc1cccc2sc(N3CCN(c4ccccc4)CC3)nc12 | 1 | 4 | . | . | 122* | 2 | 112* | 17*
O=C(CCNC(=O)c1ccccc1)NCC1CCCCC1 | 5 | -1 | -5 | 4 | 1 | 1 | . | .
CC(C)OC(=O)/C(=C/c1cccnc1)NC(=O)c1ccccc1 | -2 | 0 | -8 | 9 | 1 | 0 | . | .
S=c1[nH]ncn1/N=C/c1ccccc1 | 2 | 2 | -11 | 9 | 0 | -1 | . | .
CCOC(=O)C1=C(C)OC(N)=C(C#N)C1c1ccsc1 (stereo not given) | 0 | -1 | 3 | 9 | -3 | -1 | . | .
O=C(NCCCn1ccnc1)c1cc(Cl)cc(Cl)c1 | -3 | 2 | 0 | 20 | 87* | -1 | 74* | 22*
COc1ccc(N(CC(=O)Nc2ccc(C(C)C)cc2)S(=O)(=O)c2c(C)noc2C)cc1 | 2 | 0 | -10 | -13 | 6 | 0 | . | .
COc1ccc(/C(N)=N/OC(=O)CCc2ccccc2)cc1OC | -3 | 5 | 20 | 28 | 6 | 0 | . | .
CC(=O)Nc1cncc(-c2cccc(N(C)C)c2)n1 | . | -2 | . | . | . | . | . | .
COc1ccc(N(CCCN2C(=O)c3cccc4cccc(c34)C2=O)C(=O)c2cccc(OC)c2)cc1 | 4 | 4 | -2 | -11 | 88* | -2 | 99* | 119*
O=C(NC1CCN(C(=O)c2cccc([N+](=O)[O-])c2)CC1)c1ccccc1 | -4 | 2 | -7 | -3 | 3 | 0 | . | .
CCc1ccc(C2NC(=O)c3ccccc3O2)cc1 (stereo not given) | -2 | 4 | 26 | 36 | -1 | 0 | . | .
SMILES | HSP90 inh | GAA850 FXN act | HSF1 inhib | HSF-1 act | AHR activator | NR0B1 inh | AHR act cf | PXR act counter
O=C(Nc1ccccc1N1CCOCC1)c1cccnc1Cl | -1 | 1 | -1 | -7 | 3 | 0 | . | .
COc1cccc(C(=O)Nc2cccc3ccccc23)c1OC | 3 | 1 | -2 | -2 | 117* | -1 | 108* | 44*
COc1cccc(CC2(CO)CCCN(Cc3ccc4c(c3)OCCO4)C2)c1 (stereo not given) | 6 | -1 | 0 | 16 | 2 | 0 | . | .
COc1cc(NC(=O)c2ccc(F)cc2)c(OC)cc1Cl | 4 | 1 | -3 | -11 | 86* | -1 | 103* | 20*
Cc1c(C(=O)Nc2ccccc2[N+](=O)[O-])csc1-c1ccccc1 | 2 | 4 | 15 | 61* | 122* | 1 | 63* | 27*
O=C(Nc1cccc2ccccc12)c1cc2c(cc1Br)OCO2 | 0 | 3 | -24 | -34 | 82* | -1 | 95* | 120*
COc1ccc2c(c1)CCC1(C)CC(=O)C(Br)=C21 (stereo not given) | . | 3 | . | . | . | 0 | . | .
Cc1ccc(S(=O)(=O)N(CC(=O)N2CCC(C)CC2)c2cccc(C)c2)cc1 | -3 | -2 | 6 | 4 | 1 | 2 | . | .
COCCCNC(=O)C[C@H]1C[C@H](C(=O)N2CCOCC2)[C@@]2(CCC3CCCC3)c3[nH]c4cc(CCC(=O)N(C)C)ccc4c3CCN2C1=O | . | 4 | . | . | . | 0 | . | .
COc1ccccc1N1CC(C)(C)C(=O)N(C(=O)c2c(F)cccc2Cl)C1=S | -1 | 2 | 1 | -6 | -1 | 1 | . | .
Fc1ccccc1/C=C/c1ccc2ccccc2n1 | 6 | -3 | -25 | -13 | 89* | -4 | 74* | 7
CCOC(=O)Nc1nnc(-c2ccc(OC)cc2)s1 | 6 | 1 | 7 | 11 | 16 | 1 | . | .
COc1ccc(C)cc1NC(=O)C(OC(=O)C1=NNC(=O)CC1)c1ccccc1 (stereo not given) | . | -1 | . | . | 83* | 0 | 99* | 36*
COC(=O)c1ccc(-n2ccnc2)cc1 | -2 | 3 | -7 | -10 | 5 | 1 | . | .
C/C(=N/Nc1ccc(F)cc1)c1ccc(Cl)s1 | -4 | 0 | -9 | 5 | 84* | 1 | 68* | .
Cc1cc(C)n2cc(-c3ccc(Cl)cc3)c(C(=O)O)c2n1 | 1 | 5 | 17 | 35 | 96* | 1 | 106* | .
CCc1nc2cc(C)nn2c2nc3ccccc3n12 | 1 | 4 | -4 | 2 | 91* | 0 | 99* | 30*
COc1ccc(NS(=O)(=O)c2ccc3oc(Nc4ccc5c(c4)OCCO5)nc3c2)cc1 | -1 | -1 | -8 | -8 | 87* | 1 | 60* | 19*
Cc1cccc(NC(=S)Nc2cccc(C(F)(F)F)c2)n1 | 7 | 4 | 4 | 3 | 104* | 0 | 125* | 23*
